This note sets out measurements from PubChem BioAssay.

A number with no mark means an inactive call. The rule behind the calls is not given here.

The nature of this experiment: inhibitors of hydroxyurea-induced Chk1 phosphorylation, primary screen, imaging, HeLa, phospho-Chk1 antibody, percent positive cells (AID 1186). The following applies: hydroxyurea-induced phospho-Chk1 immunofluorescence imaging, higher = more signal.
As to `NCCCCCNC(=O)[C@@H]1C[C@@H]2C(=O)N[C@@H](Cc3ccccc3)C(=O)N2[C@@H]1c1ccc(O)cc1`, the z-score was 0.296. In the case of `CN(C)CCCCCCNC(=O)[C@@H]1C[C@@H]2C(=O)N[C@@H](Cc3ccccc3)C(=O)N2[C@@H]1c1ccc(O)cc1` it was -0.165; in that of `C=CC[C@]1(C(=O)NCc2ccccc2)N=C(c2ccc(OCCCO)cc2)O[C@H]1c1ccccc1N=[N+]=[N-]`, -0.22. Then `CC(C)N1C(=O)[C@@]2(Cc3ccccc31)c1ccccc1C(=O)N(Cc1ccccc1Cl)[C@H]2c1ccc(CO)cc1`, with -0.339; and `C=CCNC(=O)[C@@H]1[C@H]2C(=O)O[C@H](c3ccccc3)[C@H](c3ccccc3)N2[C@H](c2ccccc2OCCO)[C@@]12C(=O)N(C(=O)OCCOC)c1ccccc12`, with 0.115. On to `C=C(COC)/C(=C/C[C@H](OC(C)=O)c1ccc(CO)o1)c1cc(C(=O)OC)ccc1OC`, for which the z-score is -0.45. Regarding `O=C1NC(=O)C2C1C=CC(C(O)c1cc(C(F)(F)F)cc(C(F)(F)F)c1)N2Nc1ccccn1` (stereo not given), the z-score is 0.429. Then `OCCCC1=CC(c2cccs2)N(Cc2cc3c(cc2Br)OCO3)CC1` (stereo not given), with 0.32.

With `C[C@H]1NC(=O)[C@@]23C(=O)N[C@@H](Cc4ccccc4)C2[C@H](C)[C@@]2(C)O[C@H]2C3/C=C/C/C=C\CNC(=O)[C@@H]2CCCN2C1=O` (stereo not given in full), the z-score was 0.237.

As to `COC(=O)[C@@]1(Cc2ccc(OC)cc2)[C@H]2c3cc(C(=O)N(C)C)n(Cc4ccc(S(C)(=O)=O)cc4)c3C[C@H]2CN1C(=O)c1ccccc1`, the z-score is -0.907.
